# Screening results (PubChem)
# Polio RdRp inh = inhibitors of poliovirus RNA polymerase binding and polymerization | poliovirus polymerase elongation, fluorescence polarization; stronger effect = lower value | % elongation, % (compound at 16.7 µg/mL) | 150,000 tested, 0.66% active; in the data active = % elongation below about 90%
# Mtb MenB inh = blocks the Mycobacterium tuberculosis MenB enzyme; P9WNP5; AID 540299; 100,000 tested, 0.43% active; inhibition, % (concentration not given with the values); MenB enzyme assay, absorbance read-out; in the data active = inhibition above about 21%, passing the limit was not always enough
# AID504770 = growth inhibitors of E. coli YBA685 in a screen for V. cholerae RctB (chromosome II replication) inhibitors | E. coli YBA685 rctB-dependent plasmid, OD600 growth, 3 h; stronger effect = lower value | z-score (test concentration not listed) | 130,000 tested, 0.27% active | AID 504770; in the data active = z-score below about -2, passing the limit was not always enough
# MbtI inh = MbtI salicylate synthase inhibition. inhibition, % (no concentration beside the values). purified MbtI enzyme, fluorescence intensity read-out. 100,000 tested, 0.89% active; in the data active = inhibition mostly above about 56%, no sharp cut-off; inactive = mostly below about 77%
# Target sequence (P9WFX0 whole entry, looked up): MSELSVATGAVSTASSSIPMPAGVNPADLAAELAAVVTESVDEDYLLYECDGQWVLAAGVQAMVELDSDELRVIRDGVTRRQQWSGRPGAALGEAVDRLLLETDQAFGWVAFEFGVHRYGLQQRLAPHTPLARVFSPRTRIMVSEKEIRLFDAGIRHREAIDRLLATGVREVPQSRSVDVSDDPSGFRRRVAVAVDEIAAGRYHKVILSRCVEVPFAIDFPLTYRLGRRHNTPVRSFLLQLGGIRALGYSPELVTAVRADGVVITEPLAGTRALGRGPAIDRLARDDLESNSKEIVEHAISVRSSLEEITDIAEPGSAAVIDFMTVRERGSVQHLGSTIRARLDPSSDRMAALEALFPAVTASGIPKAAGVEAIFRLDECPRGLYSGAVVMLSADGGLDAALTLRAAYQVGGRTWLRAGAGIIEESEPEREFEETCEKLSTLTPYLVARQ
# The depositor's hits bear a star; / = no result given; ! = a repeat was not active. An excerpt weighted towards active compounds, which were near 1.4% of everything screened.
SMILES,Polio RdRp inh,Mtb MenB inh,AID504770,MbtI inh
CC(C)Cn1c(O)c(N=NC(=S)NC(C)C)c2ccccc21,97,-112,0.55,-71
N/C(=N\N=C1CCCCCC1)SCn1nnc2ccccc2c1=O,90*,-15,-0.15,34
CC(/C=C/c1ccccc1)=N\NC(N)=S,103,-121,-0.45,91*
O=C(CSc1nnc(-c2cc3ccccc3[nH]2)n1-c1ccccc1)N1CCNC1=O,58*,3,-0.35,2
COc1cccc(COCC(O)CN2CCC(C(N)=O)CC2)c1 (stereo not drawn),101,-9,-0.6,99*
O=C(/C=C/c1ccco1)C1C(=O)c2ccccc2C1=O,105,-72,1.6,69*
COC(=O)c1c(-c2cccs2)csc1NC(=O)c1ccc(Br)cc1,66*,/,/,/
CN1CCN(S(=O)(=O)c2ccc(Br)cc2)CC1,101,-1,-1.3,/
O=C(O)CCC1CC(=O)Nc2ccccc21 (stereo not drawn),/,/,-0.45,-8
CN(C)c1nc(C2CC2)nc2c1nnn2Cc1ccccc1Cl,104,38*,1.9,7
O=CNc1ccc(OC(=O)c2cncc(Br)c2)cc1,78*,-23,-0.15,-8
CC1=NN(c2ccccc2)C(=O)C1=C1SCCS1,102,9,-0.1,11
Nc1nc(NS(=O)(=O)c2ccccc2)ns1,/,/,-2.9*,/
COc1ccc(C2C(C(=O)O)c3ccccc3C(=O)N2Cc2ccc(Cl)cc2)cc1 (stereo not drawn),103,5,0.45,5
CCOc1cc(CNc2ncn[nH]2)ccc1OCC(=O)NC(C)(C)C,101,-12,-2.5*,-10
Cc1cc(-n2c(C)cc(C(=O)Cn3cc(S(=O)(=O)N(C)C)ccc3=O)c2C)no1,104,-19,-0.55,-2
COc1cccc(N(Cc2nnc3n2CCCCC3)C(=O)Nc2ccccc2)c1,114,/,/,/
CC(C)N(CC(=O)c1cccs1)Cc1ccccc1,98,-8,1.4,100*
COc1ccc(-c2ccnc(SC)n2)cc1,/,/,0.8,/
CCOC(=O)/C(=C\Nc1ccc(F)cc1)S(=O)(=O)c1ccc(Cl)cc1,/,/,-0.8,/
O=C(O)c1ccc2nc(-c3cc4cccc(O)c4oc3=O)[nH]c2c1,79*,/,/,/
Nc1nc(NCc2ccccc2OC(F)(F)F)n[nH]1,/,/,-0.75,/
O=C(Nc1ccc(N2C(=O)C=CC2=O)cc1Cl)c1ccco1,99,11,-0.3,96*
CC(C)c1cccc(C(C)C)c1O,100,-9,/,-8
COCCN=c1scc(-c2ccc(OC(F)F)cc2)n1/N=C/c1ccc[nH]1,103,-61,-0.25,-12
SMILES,Polio RdRp inh,Mtb MenB inh,AID504770,MbtI inh
Cc1ccc(O)c(C(=O)c2cnn3c(N)nnc3c2)c1,64*,-3,1.8,-5
O=C(Oc1ccccc1OC(=O)c1ccccc1)c1ccccc1,102,-34,-0.35,10
O=C(Nc1nc2ccc(Cl)cc2s1)c1ccc(S(=O)(=O)N2CCCCC2)cc1,/,/,1.2,/
O=S(=O)(Nc1ccc(Cl)cc1)c1ccc2oc(=S)[nH]c2c1,91,-48,0.75,90*
CC1=NN(c2ccccc2)C(=O)C1(O)C1C(=O)c2ccccc2C1=O (stereo not drawn),29*,-166,2.4,-3
CCSc1nc(C(=O)O)cc(=O)[nH]1,/,/,0.7,/
Cc1cc(SCC(=O)Nc2ccccc2)c2ccccc2n1,89*,-31,-0.05,/
S=c1[nH]n(Cc2ccccc2)c(=NCc2ccccc2)s1,95,/,-0.95,65*
O=c1c2ccccc2nc(-c2ccco2)n1-c1nccs1,101,42*,0.15,27
CCc1nnc(NC(=O)c2ccc3c(c2)S(=O)(=O)c2ccccc2C3=O)s1,101,-7,1,-2
O=C(COC(=O)c1ccc(F)c(S(=O)(=O)N2CCCCC2)c1)NC1CC1,98,6,1.4,3
O=C(O)CCN1CCN(c2cccc(Cl)c2)CC1,101,-19,-0.9,-8
O=C(O)COc1ccc(-c2nnco2)cc1,89*,-31,0.15,-1
CCOC(=O)c1ccc(NC(=S)NCCn2cc(Br)cn2)cc1,100,-18,0.2,-9
CCOC(=O)c1ccc(NC(=S)NC2CCS(=O)(=O)C2)cc1 (stereo not drawn),107,-23,-0.75,-1
COc1ccc(NC(=O)Cn2cc(C#N)c3ccccc32)cc1,99,-1,0.15,-11
CCN(CC)C(=O)CN1CCN(c2cccc(Cl)c2)CC1,102,33*,-0.1,0
CCSc1cc(C(F)(F)F)nc2cc(C(C)(C)C)nn12,100,-10,0.4,87*
Fc1ccc(C(c2nnnn2Cc2ccccc2)N2CCSCC2)cc1 (stereo not drawn),102,0,-0.1,-6
CCOCCCNc1n[nH]c(=S)s1,88*,-2,-0.55,93
CCCCNC(=O)Sc1ccc2ccccc2c1,84*,-8,0.5,51
CNS(=O)(=O)c1cc(C(=O)N2CCN(c3ccccc3)CC2)ccc1OC,102,12,-1,3
COC(=O)c1cc(Br)c(O)c(Br)c1,/,/,0.5,/
CCOC(=O)c1ccc(NC(=S)NC(C)c2ccc3c(c2)OCCO3)cc1 (stereo not drawn),54*,-23,0.6,-1
N=C1/C(=C2\NC(c3ccc(Br)cc3)=CS2)CC(=O)N1C1CC1,113,-31,-0.4,91*
SMILES,Polio RdRp inh,Mtb MenB inh,AID504770,MbtI inh
Cc1nc2ccc(N=Cc3ccc(Br)cc3)cc2s1,105,-12,-2.4*,-1
O=C1CSC(CC(=O)Nc2ccc(Cl)cc2)=N1,/,/,0.3,/
Cc1ccc(-c2cc(C(=O)N3CCCC3)[nH]n2)cc1C,101,11,-1.1,8
O=C(O)C(Cc1ccccc1)Nc1ncnc2c1oc1ccccc12 (stereo not drawn),102,-12,1.7,7
COc1ccc(OCC(=O)NCCO)cc1,102,35*,1.7,14
O=C(Nc1ccc(F)c(F)c1)c1cnn(-c2ccccc2)n1,90*,-43,-0.4,29
Nc1ncc(C(F)(F)F)cc1Cl,105,-25,0.4,1
CN(C)C1(CNCc2nc3ccccc3c(=O)[nH]2)CCCCC1,95,-43,0.35,19
CC(C)C(c1nnnn1Cc1ccccc1)N1CCN(c2ccccc2)CC1 (stereo not drawn),98,32*,0.3,-1
CC(C)=C1N=C(c2ccc(Cl)cc2)OC1=O,104,-77,2.3,-5
COc1ccc2c(c1)nc(SCC(C)O)n2C (stereo not drawn),98,/,0.4,2
Cc1oc2nc[nH]c(=O)c2c1C(=O)O,108,16,-0.1,3
C[n+]1c(CF)sc2ccccc21,98,/,-0.85,97*
C[C@H]1c2cccc(O)c2C(O)=C2C(=O)[C@]3(O)C(O)=C(C(N)=O)C(=O)[C@@H](N(C)C)[C@@H]3[C@@H](O)[C@@H]21,99,5,-0.25,-15
Cc1cc(C)n(/N=C2/C(=O)Nc3ccc(Br)cc32)c(=O)c1C#N,100,-28,-0.25,-18
CCN1C(=O)/C(=C\c2ccc(-c3ccc(Cl)c(C(=O)O)c3)o2)SC1=S,75,-159,-1.1,67*
O=C1NC(=O)C(c2ccccc2)N1 (stereo not drawn),106,-2,-1.1,-3
CC(C)C(NC(=O)c1ccccc1)C(=O)O (stereo not drawn),100,-19,-0.65,-7
Cc1ccc(Cn2nc(C)c(/C=N/N3CCOCC3)c2C)cc1,105,-5,-0.65,-5
